Assay outcomes as filed in PubChem.
Rows were chosen to be rich in hits. Some 19% of all compounds tested hit in one or more screens of this group.
DT40 TDP1 no CPT: qHTS for Inhibitors of human tyrosyl-DNA phosphodiesterase 1 (TDP1): qHTS in cells in absence of CPT; DT40 Tdp1-/- hTDP1 cells, no CPT, ATP luminescence, 48 h; Potency, µM (highest dose often 46.2 µM), hits mostly inhibitors; 15% of 420,000 active; also: nearly all actives have a fitted effect of over 55% in size
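A cellular qHTS used chicken DT40 cells lacking endogenous Tdp1 but carrying stably transfected human TDP1. Compounds were applied without camptothecin, and cell growth kinetics were judged by ATP-dependent luminescence after ≥48 hr.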
DT40 TDP1 CPT: qHTS for Inhibitors of human tyrosyl-DNA phosphodiesterase 1 (TDP1): qHTS in cells in presence of CPT; chicken DT40 Tdp1-/-;hTDP1 cells + 20 nM CPT, ATP luminescence, 48 h; Potency, µM (highest dose often 46.2 µM), most hits filed as inhibitors; 12% of 420,000 active; also: nearly all actives have a fitted effect of over 55% in size
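Cell growth measured by CellTiter-Glo luminescence after a minimum 48 h, 37 C compound exposure with 20 nM CPT in Tdp1-knockout DT40 cells stably expressing hTDP1, seeded 400/well; qHTS titration format.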
HT1080NT lethal: qHTS for induction of synthetic lethality in tumor cells producing 2HG: qHTS for the HT-1080-NT fibrosarcoma cell line. Potency, µM (doses to about 46.1 µM), actives largely listed as cytotoxic. HT-1080-NT fibrosarcoma viability, CellTiter-Glo ATP luminescence, 48 h. 1.6% of 360,000 active;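 also: NT is the 2HG producing partner of a matched IDH1 knockdown line; nearly all actives have a fitted effect of over 55% in size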
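Viability of the 2HG-overproducing fibrosarcoma line after 48 hours of compound exposure at 37 degrees C was determined by luminescence with CellTiter-Glo, and concentration-effect curves were then fitted and categorized.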
HT1080 IDH1KD tx: qHTS for induction of synthetic lethality in tumor cells producing 2HG: qHTS for the HT-1080-IDH1KD cell line | HT-1080 IDH1 knockdown viability, ATP luminescence, 48 h | 2% of 360,000 active | Potency, µM (titrated, usually from 46.1 µM), most hits filed as cytotoxic
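CellTiter-Glo luminescence after 48 h compound exposure at 37 degrees C of IDH1-knockdown HT-1080 cells in 5% FBS RPMI. %Activity scaled between DMSO wells and cell-free media wells, with curves fitted and assigned curve classes.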
IL-1B inflam inh: qHTS for Inhibitors of Inflammasome Signaling: IL-1-beta AlphaLISA Primary Screen; THP-1 LPS/ATP IL-1B secretion, AlphaLISA, 16 h; stronger effect = lower value; activity change, % at 57.5 µM; 4.7% of 360,000 active; AID 743279, 2014; in the data active = activity change below about -50%; inconclusive = mostly about -30% to -49%
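Secreted IL-1B measured by AlphaLISA bead assay after 16 h compound exposure of THP-1 cells; compounds (final up to 57.5 uM) added 1 h before LPS (250 ng/mL) and ATP (1.25 mM) stimulation; lower signal means less secretion.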
Numbers stand for hits; i = inactive; ? = inconclusive; nt = no result given; [ ] = another dose, or the depositor's remark. Unless noted, calls follow the shape of the dose curve; as a rule, active = well fitted curve in the direction sought with a large enough effect; inconclusive = small, poorly fitted or top-dose-only effect, or another doubt; inactive = no such curve, though single readings can be large; an effect the other way counts as inactive or inconclusive.

SMILES	DT40 TDP1 no CPT	DT40 TDP1 CPT	HT1080NT lethal	HT1080 IDH1KD tx	IL-1B inflam inh
CCOC(=O)CN1C(=O)S/C(=C/c2ccc(N3CCCCC3)o2)C1=O	i	i	i	i	i
COc1cccc(C(=O)Nc2nc3ccccc3[nH]2)c1	?	i	i	?	i
O=C(Nc1ccc(-c2nc3ccccc3[nH]2)cc1)C1CCCO1 (centres undefined)	15µM	18µM	10µM	11µM	i
O=C1CC(Sc2nnc(-c3ccccc3)o2)C(=O)N1c1ccccc1 (centres undefined)	4.6µM	2.9µM	i	i	i
CCc1cccc(CC)c1NC(=O)/C(C#N)=C/c1ccccc1C(F)(F)F	20.6µM	?	23.1µM	?	-98.6
COC(=O)c1ccc(NC(=O)CCN2CCOCC2)cc1	i	i	i	i	i
O=C(CN1CCOCC1)N/N=C/c1cc2ccccc2nc1Cl	?	?	i	i	i
O=C(Cc1cccc(NC(=O)C2CCN(C(=O)CCc3ccccc3)CC2)c1)Nc1cccc(C(=O)N2CCCC2)c1	16µM	?	i	i	i
COc1cccc(-c2cnc3c(NC(C)=O)cc(-c4cccc(C(=O)NCCO)c4)cn23)c1	?	16µM	i	i	i
Cc1ccc(S(=O)(=O)N2CCN(C(=O)CN3CCOCC3)C2c2ccccc2)cc1 (centres undefined)	16µM	?	i	i	i
O=C(c1cccs1)N1CCc2ccccc21	i	i	i	i	i
CN(C(=S)NC(=O)CCCOc1ccc(Cl)cc1Cl)c1ccccc1	16µM	?	?	?	i
COc1cc(NC(=O)c2ccccc2)ccc1NC(=O)c1cc2ccccc2o1	?	?	i	i	i
CCOc1ccc(S(=O)(=O)N2CCCCC2)c2ccccc12	21µM	18µM	i	21µM	i
CCCc1cc(=O)oc2c3c(cc(OCC(=O)NCc4ccncc4)c12)OC(C)(C)CC3	20.6µM	6.51µM	i	i	?
O=C(Nc1ccc(F)c(F)c1)C1=COCCO1	i	i	i	i	i
Cc1cccn2c(=O)c3cc(C(=O)NCc4ccccc4)c(=N)n(CCOCCO)c3nc12	26µM	12µM	nt	nt	nt
COc1ccc(C(Nc2cc(C)ccn2)c2ccc3ccc(C)nc3c2O)cc1 (centres undefined)	?	?	i	i	i
CN(C(=O)c1cccc(NC(=O)Cc2cccc(NC(=O)C3CCN(C(=O)CCc4ccccc4)CC3)c2)c1)C1CC1	23µM	i	i	i	i
COc1cccc(CNC(=O)[C@@H]2CCCN2C(=O)[C@H]2CCCCN2C(=O)c2ccccc2)c1	i	i	i	i	i
NC(N)=N/N=C/c1cccc([N+](=O)[O-])c1O	i	i	i	i	i
COc1cc(-c2nc(SCC(=O)Nc3ccc(C)cc3)c(-c3ccc(F)cc3)[nH]2)cc(OC)c1OC	15µM	?	nt	nt	nt
COc1ccc(C(=O)N2CCC(C)(C(=O)NS(=O)(=O)C3CC3)C2)cc1 (centres undefined)	i	i	?	i	i
CCOc1ccc2nc(NC(=O)C(CCSC)NS(=O)(=O)c3cccs3)sc2c1 (centres undefined)	?	?	i	i	?
N#Cc1ccc[n+](CC(=O)c2ccc(NC(=O)c3ccccc3)cc2)c1	i	10.3µM	i	i	i
SMILES	DT40 TDP1 no CPT	DT40 TDP1 CPT	HT1080NT lethal	HT1080 IDH1KD tx	IL-1B inflam inh
Cc1ccc(NC(=O)Cc2ccc(-n3c(C)nc4cccnc43)cc2)c(Cl)c1	4.1µM	5.2µM	nt	nt	nt
OC1(C#Cc2c(-c3ccsc3)oc3ccc(N4CCOCC4)cc23)CCCCC1	?	?	?	?	i
Cc1ccc(-c2csc3nc4c5ccccc5c(NCCCN(C)C)nn4c(=O)c23)cc1	18µM	?	i	i	?
COc1cccc(NC(=O)CN(Cc2ccccc2)S(=O)(=O)c2ccc3nc(C)sc3c2)c1	26µM	?	nt	nt	nt
Cc1ccc(OCCCC(=O)Nc2sc3c(c2C(N)=O)CCC(C)C3)cc1 (centres undefined)	i	i	nt	nt	nt
CCCn1c(SCC(=O)N2CCCc3ccccc32)nnc1-c1ccccn1	?	?	i	i	i
CC1(C(=O)NS(=O)(=O)c2ccc(F)cc2F)CCN1C(=O)CCc1ccccc1 (centres undefined)	i	i	i	i	i
Cc1ccc(NC(=O)/C(C#N)=C/c2cccs2)c(C)c1	i	i	i	i	i
CNC(=O)C1CC(=O)N(c2ccc(C)cc2)C1 (centres undefined)	i	i	i	i	i
COc1ccc(-c2nc(CCNC(=O)c3cc(OC)c(OC)c(OC)c3)cs2)cc1	13µM	13µM	nt	nt	nt
Oc1ccc(/C(Cc2ccccn2)=N\Nc2ccccc2)c(O)c1	?	?	?	9.2µM	-180
COC(=O)c1ccc(CN(C)S(=O)(=O)c2ccc(C)cc2)o1	i	i	i	i	i
CC(C)Oc1ccc(/C=N/NC(=O)c2nnn(-c3nonc3N)c2CN(C)c2ccccc2)cc1	?	?	i	?	i
Cc1noc(-c2ccccc2)c1NC(=O)Nc1ccc2nc([C@H]3C[C@H](O)[C@@H](CO)O3)[nH]c2c1	i	i	i	i	i
CC(C)=CCn1c2ccc(NC(=O)Nc3ccc(N(C)C)cc3)cc2c(=O)n1C	18µM	?	i	?	i
CCCCOc1ccc(C(=O)Nc2ccc(N3CCN(C(C)=O)CC3)cc2)cc1	?	i	i	i	i
CCC(c1nnnn1Cc1ccco1)N(Cc1ccccc1OC)Cc1cc2cc(C)ccc2[nH]c1=O (centres undefined)	23µM	?	?	i[9.24 µM]	i
N#Cc1ccc(-n2c(-c3ccccc3)nnc2-c2ccccc2)cc1C#N	16µM	?	i	i	-74
Cc1ccccc1C(OCCN(C(C)C)C(C)C)c1ccccc1 (centres undefined)	?	?	i	i	-52.8
NS(=O)(=O)c1ccc(NC(=O)Nc2ccccc2)cc1	i	i	i	i	nt
COc1ccccc1OCCNC(=O)c1cccc(S(=O)(=O)N2CCN(Cc3ccccc3)CC2)c1	?	18µM	i	i	i
Cc1ccc2nc(N3CCC(C(=O)N4CCN(c5cccc(C)c5C)CC4)CC3)[nH]c2c1	5.8µM	2.9µM	nt	nt	nt
Cc1noc(C)c1C(=O)N1CCC2(CCN(Cc3cc(C(F)(F)F)cc(C(F)(F)F)c3)CC2)CC1	23µM	?	nt	nt	nt
